Test results from PubChem BioAssay AID1159580 (chemical genetic matrix, 2015).
In all, about 5,500 compounds went through this assay and about 2,000 (36%) were called active. Inconclusive results (about 18%) are left out. No stated cut-off is given here; in the data, active means normalized growth mostly below about 0.91 (no sharp cut-off); inconclusive means no clear call, values can overlap the other calls; inactive means mostly above about 0.92. This is one part of the list.

Test: chemical genetic growth profiling, strain panel (AID 1159580);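 further: tested at 20 µM; growth read once vehicle control cultures reached saturation at 30 °C; 1 = growth at the plate median or of vehicle wells; lower values mean less growth of the strain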
Conditions: growth OD
[1] = S. cerevisiae deletion strains, locus YDL101C, strain DUN1, hits give low values
[2] = S. cerevisiae deletion strains, locus YHR030C, strain SLT2, hits give low values

Measured: normalized growth

FC(F)(F)c1c2c(nc3cc(-c4ccco4)nn13)CCC2
active: [2] 0.702 | S. cerevisiae deletion strains, locus YLR113W, strain HOG1, hits give low values 0.802
inactive: S. cerevisiae deletion strains, locus YAR019C, strain CDC15, hits give low values 0.965 | S. cerevisiae deletion strains, locus YBL105C, strain PKC1, hits give low values 0.973 | S. cerevisiae deletion strains, locus YBR135W, strain CKS1, hits give low values 0.964 | S. cerevisiae deletion strains, locus YBR136W, strain MEC1, hits give low values 0.971 | S. cerevisiae deletion strains, locus YBR160W, strain CDC28, hits give low values 0.975 | S. cerevisiae deletion strains, locus YDL017W, strain CDC7, hits give low values 0.971 | S. cerevisiae deletion strains, locus YDL028C, strain MPS1, hits give low values 0.971 | [1] 0.967 | S. cerevisiae deletion strains, locus YDL108W, strain KIN28, hits give low values 0.967 | S. cerevisiae deletion strains, locus YDL132W, strain cdc53, hits give low values 0.96 | S. cerevisiae deletion strains, locus YDL214C, strain PRR2, hits give low values 0.9 | S. cerevisiae deletion strains, locus YDR052C, strain DBF4, hits give low values 0.966 | S. cerevisiae deletion strains, locus YDR054C, strain cdc34, hits give low values 0.952 | S. cerevisiae deletion strains, locus YDR226W, strain ADK1, hits give low values 0.968 | S. cerevisiae deletion strains, locus YDR477W, strain SNF1, hits give low values 0.882 | S. cerevisiae deletion strains, locus YER123W, strain YCK3, hits give low values 0.858 | S. cerevisiae deletion strains, locus YER133W, strain GLC7, hits give low values 0.912 | S. cerevisiae deletion strains, locus YFL009W, strain cdc4, hits give low values 0.968 | S. cerevisiae deletion strains, locus YFL029C, strain CAK1, hits give low values 0.96 | S. cerevisiae deletion strains, locus YFR003C, strain YPI1, hits give low values 0.976 | S. cerevisiae deletion strains, locus YFR019W, strain FAB1, hits give low values 0.959 | S. cerevisiae deletion strains, locus YFR028C, strain CDC14, hits give low values 0.969 | S. cerevisiae deletion strains, locus YGR040W, strain KSS1, hits give low values 0.875 | S. cerevisiae deletion strains, locus YGR052W, strain FMP48, hits give low values 0.942 | S. cerevisiae deletion strains, locus YGR092W, strain DBF2, hits give low values 0.815 | S. cerevisiae deletion strains, locus YHR079C, strain IRE1, hits give low values 0.891 | S. cerevisiae deletion strains, locus YHR082C, strain KSP1, hits give low values 0.896 | S. cerevisiae deletion strains, locus YHR205W, strain SCH9, hits give low values 0.825 | S. cerevisiae deletion strains, locus YIL147C, strain SLN1, hits give low values 0.971 | S. cerevisiae deletion strains, locus YJL095W, strain BCK1, hits give low values 0.819 | S. cerevisiae deletion strains, locus YJL128C, strain PBS2, hits give low values 0.92 | S. cerevisiae deletion strains, locus YJL157C, strain FAR1, hits give low values 0.869 | S. cerevisiae deletion strains, locus YJR016C, strain ILV3, hits give low values 0.973 | S. cerevisiae deletion strains, locus YJR066W, strain TOR1 (second series), hits give low values 0.987 | S. cerevisiae deletion strains, locus YJR066W, strain TOR1, hits give low values 0.833 | S. cerevisiae deletion strains, locus YKL048C, strain ELM1, hits give low values 0.941 | S. cerevisiae deletion strains, locus YKL067W, strain YNK1, hits give low values 0.879 | S. cerevisiae deletion strains, locus YKL101W, strain HSL1, hits give low values 0.928 | S. cerevisiae deletion strains, locus YKL193C, strain SDS22, hits give low values 0.959 | S. cerevisiae deletion strains, locus YKL203C, strain TOR2, hits give low values 0.901 | S. cerevisiae deletion strains, locus YLR133W, strain CKI1, hits give low values 0.884 | S. cerevisiae deletion strains, locus YLR403W, strain SFP1, hits give low values 0.855 | S. cerevisiae deletion strains, locus YML070W, strain DAK1, hits give low values 0.906 | S. cerevisiae deletion strains, locus YMR001C, strain CDC5, hits give low values 0.966 | S. cerevisiae deletion strains, locus YMR205C, strain PFK2 (second series), hits give low values 0.891 | S. cerevisiae deletion strains, locus YMR277W, strain FCP1, hits give low values 0.963 | S. cerevisiae deletion strains, locus YNL006W, strain LST8, hits give low values 0.97 | S. cerevisiae deletion strains, locus YNL020C, strain ARK1, hits give low values 0.851 | S. cerevisiae deletion strains, locus YNL161W, strain CBK1, hits give low values 0.974 | S. cerevisiae deletion strains, locus YNL183C, strain NPR1, hits give low values 0.816 | S. cerevisiae deletion strains, locus YNL207W, strain RIO2, hits give low values 0.96 | S. cerevisiae deletion strains, locus YNL222W, strain SSU72, hits give low values 0.97 | S. cerevisiae deletion strains, locus YNL307C, strain MCK1 (second series), hits give low values 0.861 | S. cerevisiae deletion strains, locus YOL078W, strain AVO1, hits give low values 0.961 | S. cerevisiae deletion strains, locus YOL136C, strain PFK27, hits give low values 0.884 | S. cerevisiae deletion strains, locus YOR061W, strain CKA2, hits give low values 0.865 | S. cerevisiae deletion strains, locus YOR119C, strain RIO1, hits give low values 0.921 | S. cerevisiae deletion strains, locus YOR231W, strain MKK1, hits give low values 0.883 | S. cerevisiae deletion strains, locus YOR329C, strain SCD5, hits give low values 0.976 | S. cerevisiae deletion strains, locus YPL031C, strain PHO85, hits give low values 0.869 | S. cerevisiae deletion strains, locus YPL153C, strain RAD53, hits give low values 0.889 | S. cerevisiae deletion strains, locus YPL204W, strain HRR25, hits give low values 0.87 | S. cerevisiae deletion strains, locus YPL209C, strain IPL1, hits give low values 0.972 | S. cerevisiae deletion strains, locus YPL256C, strain CLN2, hits give low values 0.891 | S. cerevisiae deletion strains, locus YPR025C, strain CCL1, hits give low values 0.968 | S. cerevisiae deletion strains, locus YPR106W, strain ISR1, hits give low values 0.959 | S. cerevisiae deletion strains, locus YPR111W, strain DBF20, hits give low values 0.958 | S. cerevisiae deletion strains, strain NNK1, hits give low values 0.959 | S. cerevisiae deletion strains, strain TSCII, hits give low values 0.969

FC(F)(F)c1cc(-c2ccco2)nc2cc(-c3ccco3)nn12
active: S. cerevisiae deletion strains, locus YAL013W, strain DEP1, hits give low values 0.869 | S. cerevisiae deletion strains, locus YBR229C, strain ROT2, hits give low values 0.908 | S. cerevisiae deletion strains, locus YJR043C, strain POL32, hits give low values 0.881 | S. cerevisiae deletion strains, locus YLR039C, strain RIC1, hits give low values 0.729 | S. cerevisiae deletion strains, locus YMR263W, strain SAP30, hits give low values 0.899 | S. cerevisiae deletion strains, locus YNR030W, strain Alg12, hits give low values 0.798 | S. cerevisiae deletion strains, locus YPL241C, strain CIN2, hits give low values 0.844 | S. cerevisiae deletion strains, locus YPR135W, strain CTF4, hits give low values 0.594
inactive: S. cerevisiae deletion strains, locus YCL061C, strain MRC1, hits give low values 0.98 | [1] 0.972 | S. cerevisiae deletion strains, locus YDR150W, strain NUM1, hits give low values 0.889 | S. cerevisiae deletion strains, locus YEL061C, strain CIN8, hits give low values 0.97 | S. cerevisiae deletion strains, locus YGR078C, strain PAC10, hits give low values 0.958 | [2] 0.722 | S. cerevisiae deletion strains, locus YHR087W, strain rtc3, hits give low values 0.935 | S. cerevisiae deletion strains, locus YJL187C, strain SWE1, hits give low values 0.973 | S. cerevisiae deletion strains, locus YJR075W, strain HOC1, hits give low values 0.903 | S. cerevisiae deletion strains, locus YLR058C, strain SHM2 (second series), hits give low values 0.96 | S. cerevisiae deletion strains, locus YLR085C, strain ARP6, hits give low values 0.829 | S. cerevisiae deletion strains, locus YLR262C, strain YPT6, hits give low values 0.883 | S. cerevisiae deletion strains, locus YML094W, strain GIM5, hits give low values 0.889 | S. cerevisiae deletion strains, locus YMR219W, strain ESC1, hits give low values 1 | S. cerevisiae deletion strains, locus YNL153C, strain GIM3, hits give low values 0.949 | S. cerevisiae deletion strains, locus YNL298W, strain CLA4 (second series), hits give low values 0.859 | S. cerevisiae deletion strains, locus YNL322C, strain KRE1, hits give low values 0.997 | S. cerevisiae deletion strains, locus YPL055C, strain LGE1, hits give low values 0.851 | S. cerevisiae strains, strain wild type, hits give low values 0.988
